What all share (assay): NCI-60 one-dose screen, 48 h (100 = growth as untreated, 0 = no growth, -100 = all killed)
Common to all, as to conditions: 10 µM unless noted

Assay [1] concerns SR leukemia.
For assay [2], the system named is RPMI-8226 leukemia.
The subject of assay [3] is OVCAR-5 ovarian.
The test system of assay [4] is OVCAR-4 ovarian.
For assay [5], the system named is SK-OV-3 ovarian.
Assay [6] deals with IGROV1 ovarian.
For assay [7], the system named is OVCAR-3 ovarian.
The subject of assay [8] is HS 578T breast.
In assay [9] the test system is NCI/ADR-RES ovarian.
For assay [10], the system named is T-47D breast.
Assay [11] relates to MDA-MB-435 melanoma.
For assay [12], the system named is SW-620 colon.
Assay [13] concerns MCF7 breast.
Assay [14] has as its system HCT-116 colon.
Assay [15] concerns HCC-2998 colon.
Assay [16] relates to KM12 colon.
Assay [17] relates to BT-549 breast.
Assay [18] has as its system OVCAR-8 ovarian.

This is part of a sample that, as a whole, favours compounds with a hit. Of some 83,000 tested, about 20% had one in any assay.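 Negative percent growth values reflect cell death: -40 means 40% of the cells present at the start died, and -100 means all died.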 A number with no mark means an inactive call. Calls of active or inactive are those of the source. The calls were made as follows: active = growth percent below 10; inactive = the rest.

Drawing on PubChem BioAssay (NCI), this text covers growth for 16 compounds.

For the compound `O=C(O)c1ccc2c(c1)C(=O)N(Cc1ccccc1)C2=O`, the growth in assay [1] is 101%; in assay [2], 95.5%; in [3], 105%; in [4], 114%; in [5], 106%; in [6], 106%. Further, the growth in [7] was 103%; in assay [8], 99.7%; in assay [9], 98%; in [10], 95.8%; in assay [11], 106%; in [12], 98.6%. The growth was 95.3% in assay [13], 96.8% in [14], 99.2% in assay [15] and 104% in assay [16].

`CCOC(=O)c1cc(C(=O)c2ccc(OC)c(OC)c2)n2ccc(/C=C/c3cc[n+](CC(=O)c4ccc(OC)c(OC)c4)cc3)cc12`: the growth in assay [1] is 92.2%; in assay [2], 81.4%; in assay [3], 99.9%; in assay [4], 90.9%; in assay [5], 102%; in assay [6], 88.6%. Besides, the growth is 102% in assay [7]; 102% in assay [8]; 98.6% in [9]; 89.9% in assay [10]; 96.6% in assay [17]; 99.4% in assay [11]. In addition, the growth in assay [12] was 96.7%; in assay [13] it was 91.1%; in [14], 89.7%; in assay [15] it was 98.8%; in assay [16], 100%.

Consider `COc1cc2c(cc1OC)C(=O)/C(=C/c1cc(C)c(O)c(C)c1)S2`, for which the growth was 18.7% in [1]; 21.6% in assay [2]; 64.7% in assay [3]; 84.7% in [4]; 52.1% in assay [5]; 35.6% in [6]. The growth in assay [7] was -5.93% (active); in [8], 36.8%; in assay [9], 15.3%; in assay [10], 42%; in assay [17], 36.9%; in assay [12], 33.4%. Moreover, the growth in [13] is 20%; in assay [14], 23.1%; in assay [15] it was 60.4%; in assay [16], 26.2%.

Take `CC(=O)Oc1ccc(/C=N/NC(N)=S)nc1`: the growth was 27.9% in [1]; 88.7% in assay [2]; 46.3% in assay [18]; 110% in assay [3]; 56% in [4]; 88% in assay [5]. For the same compound, the growth in [6] is 92.3%; in [7] it was 68%; in assay [8], 127%; in assay [9] it was 41.9%; in [10], 52%; in [11], 87%. The growth is 18.4% in assay [13], 70.1% in assay [14], 55% in assay [15] and 76.5% in [16].

Consider `COC(=O)C(OC(C)=O)C(OC(C)=O)c1ccc(OC)c(OC)c1` (stereo unspecified), for which the growth was 90.9% in assay [1]; 103% in assay [2]; 108% in assay [3]; 94.2% in assay [4]; 110% in assay [5]; 114% in assay [6]. Moreover, the growth was 104% in [7]; 110% in assay [8]; 94.1% in assay [9]; 75.4% in assay [10]; 104% in assay [17]; 106% in assay [11]. Moreover, the growth in assay [13] is 85.4%; in [14], 81.8%; in [15], 108%; in assay [16], 102%.

Take `O=C(Nc1ncc(Cc2cc(Cl)ccc2Cl)s1)c1cccs1`: the growth is 22.9% in assay [1]; 57.2% in assay [2]; 73.9% in assay [3]; 80% in assay [4]; 72.1% in assay [5]; 59.3% in assay [6]. Also, the growth in [7] was 65.2%; in [8], 74.3%; in assay [9], 34.7%; in assay [10] it was 44.8%; in assay [17], 74.6%; in assay [11], 4.2% (active). Moreover, the growth was 48.5% in assay [12]; 32.5% in assay [13]; 35.3% in [14]; 58.4% in assay [15]; 31.2% in assay [16].

For `COc1ccc2[nH]c(O)c(/C=c3/cc4c(c(-c5ccc(F)cc5)n3)=Nc3ccccc3-4)c2c1`, the growth is 6.4% (active) in assay [1]; 75.5% in assay [18]; 119% in assay [3]; 81.6% in [4]; 115% in assay [5]; 96.8% in assay [6]. The growth in assay [7] is 94.7%; in assay [8], 78.8%; in assay [9] it was 52.1%; in assay [10] it was 73.6%; in assay [17], 98.9%; in assay [11], 34.4%. Moreover, the growth was 27.5% in assay [12]; 26.8% in assay [13]; 27.9% in assay [14]; 72.8% in [15]; 43.7% in [16].

As to `C=C1C(=O)O[C@H]2[C@H]1CC/C(C(=O)NCCCCCNC(=O)/C1=C/CC[C@@]3(C)O[C@H]3[C@H]3OC(=O)C(=C)[C@@H]3CC1)=C\CC[C@@]1(C)O[C@@H]21`, the growth in assay [1] is 83.6%; in assay [2], 95.5%; in assay [3] it was 93.9%; in assay [4], 116%; in assay [5], 120%; in [6], 101%. Moreover, the growth was 103% in assay [7]; 104% in [8]; 103% in [9]; 94.2% in assay [10]; 98.2% in [17]; 105% in [11]. Moreover, the growth is 101% in assay [12]; 88.2% in assay [13]; 87% in assay [14]; 105% in assay [15]; 103% in [16].

Take `N#C/C(=C\c1ccc([N+](=O)[O-])s1)c1nc2cc(Br)ccc2s1`: the growth is -18.3% (active) in assay [1]; -43.5% (active) in assay [2]; -19.7% (active) in assay [18]; 20.5% in assay [3]; -11.6% (active) in [4]; 10.1% in assay [5]. Besides, the growth in assay [6] was -32.7% (active); in assay [7], -28.6% (active); in assay [9], -28.5% (active); in assay [10] it was 4.46% (active); in assay [17] it was -13% (active); in assay [11] it was 0.206% (active). The growth in assay [13] is -14.2% (active); in assay [14] it was -66.4% (active); in assay [15], -8.27% (active); in assay [16] it was 16.2%.

`Cc1ccccc1NS(=O)(=O)c1cccc(C(=O)Nc2ccc(Br)cc2)c1`: the growth in assay [1] is 45.2% [25 µM]; in assay [2] it was 33.6% [25 µM]; in assay [3], 76.7% [25 µM]; in assay [4], 36.5% [25 µM]; in [5], 46.3% [25 µM]; in [6], 40.5% [25 µM]. Further, the growth in assay [7] was 47.3% [25 µM]; in [8] it was 59.1% [25 µM]; in assay [9] it was 19.1% [25 µM]; in [10] it was 25.8% [25 µM]; in assay [17] it was 31.2% [25 µM]; in [11], 28.3% [25 µM]. Moreover, the growth in [12] is 58.8% [25 µM]; in [13], 30% [25 µM]; in assay [14], 30.5% [25 µM]; in assay [15], 67.3% [25 µM]; in assay [16] it was 37.1% [25 µM].

On to `CC(=O)O[C@@H]1C2CCC3C(CC[C@@]4(C)C3CC[C@@H]4C(C)N(C)C)[C@@]2(C)CC[C@@H]1NC(=O)C=C(C)C` (stereo partly specified), for which the growth is -34.5% (active) in assay [1]; 44.3% in [18]; 83.8% in [3]; -19.5% (active) in assay [4]; 65.4% in assay [5]; 37.8% in assay [6]. Further, the growth is 0.951% (active) in assay [7]; 16% in assay [8]; 37.6% in assay [9]; -28% (active) in [10]; 26.4% in assay [17]; -47.4% (active) in assay [11]. For the same compound, the growth is -64.5% (active) in assay [12]; -16.9% (active) in assay [13]; -55% (active) in assay [14]; -23.5% (active) in assay [15]; 9.21% (active) in assay [16].

`COc1cc(/C=N/NC(=O)c2cnn3c2NC(c2ccccc2)C3)ccc1OCc1ccccc1` (stereo unspecified): the growth in [1] was 0.0936% (active); in [2] it was 43.7%; in [3] it was 33.2%; in assay [4], -21.9% (active); in [5], 18.9%; in assay [6] it was 12.2%. For the same compound, the growth in assay [7] is -63.4% (active); in [8] it was -1.22% (active); in assay [9], 35%; in assay [10], 8.39% (active); in assay [17], -6.73% (active); in assay [11], -28.3% (active). Besides, the growth is -1% (active) in [12]; 0.769% (active) in assay [13]; -15.1% (active) in [14]; 32.8% in assay [15]; 2.22% (active) in assay [16].

With `C[C@H](c1nc2ccc(N)cc2[nH]1)[C@H]1CC[C@H]2[C@@H]3CCC4=CC(=O)CC[C@]4(C)[C@H]3CC[C@]12C`, the growth in assay [1] was 44.4%; in assay [2], 64.5%; in assay [3] it was 102%; in assay [4], 88.1%; in assay [5] it was 91.2%; in [6], 85.1%. Moreover, the growth in assay [7] is 91.5%; in [8], 87.3%; in assay [9] it was 89%; in [10], 77.8%; in [17], 70%; in [11] it was 95.7%. In addition, the growth was 102% in [12]; 67.9% in assay [13]; 74.6% in [14]; 93.5% in assay [15]; 91.8% in assay [16].

Consider `CCOc1ccc(Nc2nc(-c3ccc4c(c3)NC(=O)CO4)cs2)cc1`, for which the growth was 64.6% in assay [1]; 28% in assay [2]; 92.8% in assay [3]; 25% in assay [4]; 100% in [5]; 94.3% in assay [6]. Also, the growth in assay [7] was 73.7%; in assay [8], 107%; in assay [9], 14.4%; in assay [10], 24.6%; in assay [17], 47%; in assay [12] it was 82.5%. Further, the growth is 38.1% in [13], 40.7% in assay [14], 86% in assay [15] and 67.9% in assay [16].

On to `Cn1cc(CC2CC(=O)N(c3ccccc3)C2=O)sc1=NC(=O)c1ccccc1` (stereo unspecified), for which the growth in [1] is 96%; in assay [2], 105%; in [3], 95.2%; in [4], 103%; in [5], 97.1%; in assay [6], 93.1%. Further, the growth is 99.2% in assay [7]; 89.8% in assay [8]; 97.5% in [9]; 91.1% in assay [10]; 87.2% in assay [17]; 101% in assay [11]. In addition, the growth in [12] is 94.5%; in [13], 99.2%; in assay [14] it was 96.9%; in [15] it was 100%; in assay [16], 98.6%.

For `O=C(Nc1ccc(-c2ccc3c(c2)NC(=O)/C3=C\c2ccc[nH]2)cc1)NC1CC1`, the growth in assay [1] is 34.8%; in [2], 87%; in assay [3], 105%; in assay [4], 98.3%; in assay [5], 118%; in assay [6] it was 96.6%. Further, the growth in [7] was 107%; in assay [8] it was 97.1%; in [9], 105%; in assay [10], 32.1%; in [17], 103%; in [11] it was 98.6%. Also, the growth in [12] is 103%; in assay [13] it was 15.8%; in assay [14], 96.6%; in assay [15], 107%; in assay [16], 19.1%.
